The results in this text go back to PubChem BioAssay AID2314 (National Center for Advancing Translational Sciences (NCATS), 2010).

About 37,000 (12%) of roughly 300,000 compounds were called active. Cut-off read from the data, not from the text of the source: active = max response mostly above about 13% (no sharp cut-off); inactive = mostly below about 14%. The entries come from a sample that favours actives as a whole.

This assay is described as follows: Cycloheximide Counterscreen for Small Molecule Inhibitors of Shiga Toxin. Note: read at 38.3 µM for the half of the compounds with a filed dose; 0% is about no effect. The following applies: cell reporter, cycloheximide protein synthesis inhibition counterscreen; active compounds read high.
As to `O=C(CSc1ccc(-c2cccs2)nn1)Nc1ccccc1F`, the max response is 16.1% (inactive). As for `COCCNC(=O)COc1ccccc1C`, the max response was 0.731% (inactive). Take `CCN(CC)C(=O)C(=O)Nc1cccc(Br)c1`: the max response was 36.1% (active).

Regarding `C=CCOc1ccc(/C=C/C(=O)OCC(=O)NC2CCCCCC2)cc1`, the max response is -2.39% (inactive).

Take `COc1ccc(CN2CCc3nc(Nc4ccccc4)ncc3C2)c(OC)c1OC`: the max response was 12.2% (inactive). Consider `O=C(Nc1ccc(S(=O)(=O)N2CCCCCC2)cc1)c1c(F)cccc1F`, for which the max response was 16.3% (active). For `Cc1cc(NC(=O)CSc2nnnn2-c2ccc(F)cc2)no1`, the max response is -1.5% (inactive). On to `Cc1ccc(C(=O)CSc2nnc(Cn3nnc4ccccc43)n2C)cc1`, for which the max response was -0.925% (inactive). The figure for `C=CCn1cc(C(=O)NCc2ccc(Cl)cc2)c(=O)c2cc(S(=O)(=O)N(CC)CC)ccc21` is -6.07% (inactive); for `CCc1ccc2oc(=O)cc(CN3CCCCC3C)c2c1` (centres undefined) it is 10.3% (inactive); for `CCOc1ccc(N(CC(=O)Nc2cccc(OC)c2)S(C)(=O)=O)cc1` it is 27.2% (active). For the compound `CCCn1nc(NS(=O)(=O)c2ccc(F)cc2)c2cc3ccccc3nc21`, the max response is -11.4% (inactive).

Regarding `Nc1nc(NCc2ccccc2)n(-c2ccccc2)n1`, the max response is -3.49% (inactive). Regarding `CN(CCC1CCOCC1)C(=O)CC1C(=O)NCCN1Cc1cccc(F)c1` (centres undefined), the max response was -2.83% (inactive). The value for `Nc1nc(SC23CC4CC(CC(C4)C2)C3)ns1` was -2.92% (inactive); that for `Oc1ccc(N=Nc2nccs2)c(O)c1` was 38% (active). As to `CCN1CCN(C(=O)c2ccccc2N(C)S(=O)(=O)c2ccc(C)cc2)CC1`, the max response was -3.44% (inactive). The value for `O=C(/C=C/c1c(F)cccc1Cl)Nc1nn[nH]n1` was -1.57% (inactive); that for `COc1cccc(/C=C(/CC(=O)Nc2ccc(N3CCOCC3)cc2)c2nc3ccccc3s2)c1` was 50.5% (active); that for `COc1ccc(-n2nc(C(=O)Nc3cc(OC)c(OC)c(OC)c3)c3ccccc3c2=O)c(OC)c1` was 7.65% (inactive).

Take `O=C(O)c1cccc(N=NN2CCCCCC2)c1`: the max response is 69.7% (active). As for `OC(c1nnc(-c2ccccc2)o1)c1cccs1` (centres undefined), the max response is 76.9% (active). With `Cc1ccc(N2CC(C(=O)NCCS(=O)(=O)N3CCN(c4ccccc4)CC3)CC2=O)cc1` (centres undefined), the max response is 1.37% (inactive). The value for `COc1ccc(NC(=O)c2cnc(NS(=O)(=O)c3ccccc3)nc2)cc1` was -2.55% (inactive).

Consider `Cc1ccc(C)c(S(=O)(=O)N2CCN(CC(=O)Nc3ccc([N+](=O)[O-])cc3)CC2)c1`, for which the max response is -0.724% (inactive). With `COc1ccc(/C=N/NC(=O)C2CC2)c(OC)c1OC`, the max response is 3.25% (inactive). Turning to `Cc1cn(C2C=CC(CO)O2)c(=O)[nH]c1=O` (centres undefined), the max response is -1.84% (inactive). The value for `Oc1ccc(-c2csc(Nc3cccnc3)n2)cc1` was 33.7% (active); that for `O=C(CSc1nnc2ccccn12)c1ccccc1` was 49.5% (active). The value for `CCCn1nc(C(=O)Nc2ccc3nc(C)sc3c2)c2ccccc2c1=O` was 2.94% (inactive); that for `CCCCn1c(N)c(N(CC)C(=O)c2ccccc2C(F)(F)F)c(=O)[nH]c1=O` was -3.22% (inactive); that for `O=C(c1cccc(Br)c1)N1CCN(C2=NS(=O)(=O)c3ccccc32)CC1` was -3.24% (inactive). In the case of `O=C(NC1CCC(O)CC1)c1ccccc1OCc1ccc(F)cc1` (centres undefined), the max response is -3.74% (inactive). Turning to `CCCCOC(=O)c1[nH]c(C)c(C(=O)OC)c1C`, the max response was 60.6% (active).

In the case of `Cc1ccc(C(=O)OCC(=O)NC(=O)Cc2ccccc2)c(O)c1`, the max response is 4.77% (inactive). The value for `CC(CO)NCC12CC3CC(CC(C3)C1)C2` (centres undefined) was -1.89% (inactive). Consider `O=C(Cn1nc([N+](=O)[O-])nc1Br)NC1CCCCC1`, for which the max response is -4.71% (inactive). For the compound `Cc1cc(C)cc(C(=O)NCCN2CCOCC2)c1`, the max response was -3.62% (inactive). The value for `CCOC(=O)C1CCN(C(=O)Nc2ccc(Cl)cc2)CC1` was 12.6% (inactive); that for `CSc1ccccc1NC(=O)CN(C)CC(=O)Nc1ccc(Cl)cc1[N+](=O)[O-]` was 7.28% (inactive). In the case of `CC(OC(=O)CN1C(=O)COc2ccccc21)C(=O)NCc1ccc(F)cc1` (centres undefined), the max response was -2.2% (inactive).

As to `Cc1cc(-c2ccc(S(=O)(=O)N3CCN(c4cccc(C(F)(F)F)c4)CC3)s2)on1`, the max response is 1.18% (inactive). The value for `O=C1CCC(CCC(=O)N2CCCC(C(=O)c3ccc(Cl)cc3)C2)=NN1` (centres undefined) was 8.2% (inactive); that for `CCCCN1C(=O)/C(=C(/C#N)C(N)=O)c2ccccc21` was -9.26% (inactive). Consider `COc1ccccc1N1CCN(C(=O)c2cc(=O)c3cc(C)cc(C)c3o2)CC1`, for which the max response is -2.78% (inactive). As to `COc1ccc2c(c1)CCC/C2=N\OC(=O)c1ccccc1F`, the max response was 33% (inactive). `CC(C)n1c(=O)c(C=Nc2ccc(Br)cc2)c(O)n(Cc2ccco2)c1=O`: the max response is -2.65% (inactive). The figure for `Cc1cc(/C=C2/NC(=O)NC2=O)c(C)n1-c1cccnc1` is 7.98% (inactive); for `CCCCCCC12CCC(C(=O)O)(CC1)CC2` it is -3.19% (inactive); for `Cc1onc(-c2ccccc2Cl)c1C(=O)NCCn1ccc2ccccc21` it is -2.37% (inactive). The value for `O=C(Nc1cccc([N+](=O)[O-])c1)Nc1ccc(Cl)cn1` was -1.76% (inactive); that for `O=C(CSc1ncn[nH]1)Nc1nc(-c2cccc([N+](=O)[O-])c2)cs1` was 2.28% (inactive). Take `CC/C(O)=C1\C(=O)CC(C)(C)CC1=NCCc1nc2ccccc2[nH]1`: the max response is 6.92% (inactive). `CC(=O)Oc1cc2c(C(=O)NCCN3CCOCC3)c(C)oc2c2ccccc12`: the max response is 23.5% (active). Consider `N#Cc1ccccc1S(=O)(=O)N1CCN(C(=O)c2cc(-c3ccccc3)nn2-c2ccccc2)CC1`, for which the max response was -0.928% (inactive).

`COC(=O)c1ccc(NC(=O)C23CC4CC(C2)CC(n2cnc(Cl)n2)(C4)C3)cc1`: the max response was 3.9% (inactive). Consider `CC1CC(C)CN(CCCNC(=O)Cn2ncc3c([nH]c4ccccc43)c2=O)C1` (centres undefined), for which the max response was -2.29% (inactive).

`COC(=O)c1cc(C)sc1NC(=O)CC1Nc2ccccc2NC1=O` (centres undefined): the max response was 22.8% (active). `COCCn1c(SCC(=O)c2[nH]c(C)c(C(C)=O)c2C)nc2ccccc2c1=O`: the max response is -3.66% (inactive).
